Whole data set: some 33,000 sequences, median “E-score (-0.5 to 0.5)” near -0.021, cut for the highest 2% near 0.32. Shown is part of a subset that was picked to be rich in the highest values.
These sequences were tested against T1, Zap1 (UniProt P47043) (assay: PBM E-score (8-mer binding enrichment) (E-score (-0.5 to 0.5)); higher = stronger / more preferred TF binding). Conditions: protein concentration: 200 nM; construct: GST-full length.
T1 sequence: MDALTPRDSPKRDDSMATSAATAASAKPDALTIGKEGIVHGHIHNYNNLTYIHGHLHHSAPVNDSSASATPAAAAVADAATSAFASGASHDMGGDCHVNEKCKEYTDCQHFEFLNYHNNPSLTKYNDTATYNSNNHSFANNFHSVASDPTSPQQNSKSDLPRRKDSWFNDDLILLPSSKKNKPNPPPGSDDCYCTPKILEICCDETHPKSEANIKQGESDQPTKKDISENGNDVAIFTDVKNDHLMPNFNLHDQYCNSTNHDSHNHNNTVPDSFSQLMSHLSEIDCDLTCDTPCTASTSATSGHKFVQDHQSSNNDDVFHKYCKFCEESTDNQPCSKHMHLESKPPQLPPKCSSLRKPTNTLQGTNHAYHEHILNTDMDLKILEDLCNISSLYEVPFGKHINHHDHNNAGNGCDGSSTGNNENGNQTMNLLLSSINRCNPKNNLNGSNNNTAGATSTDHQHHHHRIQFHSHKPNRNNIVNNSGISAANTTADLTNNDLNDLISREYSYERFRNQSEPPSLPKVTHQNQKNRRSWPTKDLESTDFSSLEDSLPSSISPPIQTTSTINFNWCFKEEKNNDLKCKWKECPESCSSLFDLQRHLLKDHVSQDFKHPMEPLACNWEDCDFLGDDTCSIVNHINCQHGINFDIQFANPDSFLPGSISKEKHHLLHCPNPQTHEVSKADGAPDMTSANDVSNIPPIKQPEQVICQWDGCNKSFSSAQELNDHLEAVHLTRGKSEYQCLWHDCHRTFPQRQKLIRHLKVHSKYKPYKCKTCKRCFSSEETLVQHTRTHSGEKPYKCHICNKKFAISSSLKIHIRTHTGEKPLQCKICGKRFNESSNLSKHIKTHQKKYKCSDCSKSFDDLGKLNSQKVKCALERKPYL
In short: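 Using PURExpress in vitro transcription/translation, GST-tagged yeast transcription factors were made in full-length or DNA-binding-domain form. These were applied at about 100-200 nM to double-stranded universal all-10-mer Agilent arrays, and bound protein was detected with fluorescent anti-GST. Scans were normalised with masliner before the Universal PBM Analysis Suite assigned E-scores to ungapped eight-base words pooled with their reverse complements.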

Sequence | PBM E-score
AACCCCCG | -0.149
ACCCCTAT | 0.324
GAGGGTCA | 0.397
CACCCTCA | 0.257
AGTTAGTA | -0.00813
GTGTAACA | 0.0444
CTAGTCTA | -0.0327
GCAATAGC | -0.122
ACAATAGG | -0.0709
AGGTAACT | 0.237
AGCCCTAC | -0.12
CAGGTTCG | -0.158
TAGTTAAA | 0.234
GAAGGTGA | 0.116
GTAGCAAC | -0.0913
AACCCATT | 0.276
GACCAAGA | 0.0225
AGCTAAAC | -0.144
CGGAATCA | -0.0619
CAAGGTCA | 0.386
AGACAAAC | -0.0937
CTGGGTTA | 0.369
CAGATTTC | -0.097
CGGTTTCA | 0.03
CCCCACCC | 0.357

Sequence | PBM E-score
ATGAATGG | 0.203
TGAACACA | 0.0543
AACCTCGA | 0.367
AAGTTACT | -0.0263
GGGGTACA | 0.249
GCCGGTCA | 0.0353
AAAAGGAT | 0.0556
GCCCTTTA | -0.0495
AGGGTATG | 0.395
GGGGTAAA | 0.269
AAGCACTC | -0.146
CGGGGTAA | 0.299
ATCGGTTC | 0.0913
AGCCTAAT | -0.212
ACTCCTTG | 0.0145
AATGACCA | 0.334
CAGCCCAC | -0.113
ACCCTAAC | 0.414
GCGTTACA | 0.126
ATAGCGAT | 0.0306
GAGTTACC | 0.3
AACCCCGG | 0.337
ATGGCCAC | 0.185
GGAGTTTA | -0.0721
CTTAGGGC | 0.0876

Sequence | PBM E-score
ACCTAGGG | 0.119
AAGGGTAC | 0.426
CCACAAAA | 0.237
AGTACCAT | 0.127
GGTCCTAC | -0.105
GAAGGAGA | -0.122
AGCATCTA | -0.248
GTGGTTGA | 0.0163
AACCCGGT | 0.249
ACTGCGCA | -0.0699
AACCCCGA | 0.266
GTGGTTAA | 0.406
AGGTAGTG | 0.268
CGGTCACG | 0.203
CGTTATAA | 0.247
AGTTACAC | 0.0701
TTGCTAAA | -0.0992
ACAGTATG | 0.0365
GACCCCGA | 0.244
ACGTACCA | -0.0952
AGGGTAAA | 0.235
AACAGCGG | -0.195
ACGGTAAC | 0.364
ACGACCCA | 0.2
ACCCCTTC | 0.234

Sequence | PBM E-score
AAGAGCTA | -0.0268
ACCTCGTG | 0.348
GCTTAACC | 0.327
CCCTTCAG | 0.122
ACCCCCAT | 0.0539
AATACCCT | 0.379
ATCTAGGC | -0.197
AAAAACTT | 0.0552
CCCCCTTA | -0.365
CCAGAAGA | -0.0769
GCCGCGAA | -0.0427
AACTGCGC | -0.0727
GCGCATGA | -0.185
ACGTTATA | 0.137
CAGGTGTC | -0.0194
GCCCGCGC | -0.0387
CATATGGA | -0.057
ATAGTTGG | -0.0799
AGGGTGTC | 0.304
ACTACCCT | 0.445
ACCCTAGG | 0.428
GCCCTACC | 0.0168
AAATCACT | 0.0213
AAGGTAAT | 0.322
AAACCCGA | 0.264

Sequence | PBM E-score
CTGGGTCA | 0.143
CGCAACCG | 0.281
AGAGCAAG | -0.196
ACGCTTGA | 0.0154
GAGGTCAC | 0.392
CGGACCCA | 0.195
GGCAAATA | -0.0519
ACCCTGCG | 0.422
ATCCCTCA | -0.0235
CTCGTAAC | 0.327
ATTTAACC | 0.418
CCTCTTGA | 0.148
CTATATAA | 0.24
CCATCCAG | -0.155
ACGGTTAG | 0.223
ACGGTCAA | 0.177
AAAGGTCA | 0.449
GGGGTAAC | 0.37
GCGGGTTA | 0.366
GAACCCTA | 0.272
CCACAGGG | 0.1
CTTGCGAA | 0.139
CTGGAGGA | -0.216
AACCTTGA | 0.429
CGTCATGA | 0.0742

Sequence | PBM E-score
ACCCTTCA | 0.341
GCGTTACC | 0.0732
GGCCTCTA | 0.0229
AAAATGTG | -0.0329
CGGGTCAC | 0.374
ACGGTATG | -0.0688
GCAGCACA | -0.0816
ATTGTGAC | 0.159
GAACCCCA | 0.291
ATGCGTTC | -0.0993
ACGTACCT | -0.126
AACCATTG | 0.271
GGTGTAAC | 0.262
CTTCTACA | -0.0296
CGAAGTCG | 0.0486
AGTTACGA | 0.226
AGTAACCC | 0.443
CGTGGTTA | 0.348
ACTCATGC | -0.147
CATGACCA | 0.284
ATTGGTTG | 0.186
AACCAGAT | 0.142
CACCTTGA | 0.179
CGCCCTAA | -0.126
GCCTTTGA | 0.0766

Sequence | PBM E-score
AACCCACC | 0.343
AGGGTCAG | 0.24
ATGTTAAA | 0.0569
AATAGACG | -0.163
CTGTAACC | 0.463
AGCTGTCC | -0.225
AAACCGAA | 0.114
GACGGGTA | 0.0159
TGACAAAA | 0.152
GACTTAGC | -0.317
AGCCTTTA | 0.132
AGTAGTTA | 0.11
AACCTAGG | 0.232
GAATGGTA | 0.202
CAGGGTAC | 0.437
ATTGCGAA | -0.0714
AATTAACC | 0.327
CCGTGACC | 0.376
CCATCAAA | 0.0846
GCCCTTCA | 0.0388
ACAGGGTA | 0.366
GGAGGGTA | 0.346

Reference: the supplement of paper PMC3334620
